Source: PubChem BioAssay (Tox21)
Inconclusive results are not listed. Activity calls are given as the source filed them. The call rests on the fitted dose curve; in most records, active means well fitted cell-killing curve with a large enough effect in the repeat runs; inconclusive means weak or mixed curves, or effect the other way; inactive means flat fitted curve, though single readings scatter.

Test: qHTS RealTime-Glo MT Cell Viability Assay in HEK293 cells - 0 hour (AID 1224880); further: top concentration of the series differs between compounds; nearly all actives have a fitted effect of over 45% in size
Conditions: RealTime-Glo luminescence; series mostly up to 76.8 µM
From the text: U.S. Tox21 Program National Center for Advancing Translational Sciences [NCATS] NIH Chemical Genomics Center [NCGC] U.S. Environmental Protection Agency [EPA] National Institutes of Environmental Health Sciences [NIEHS] National Toxicology Program [NTP] U.S. Food and Drug Administration [FDA] Tox21 Assay Overview: Measure of cell viability is critical in the cell-base assay. Analysis of cell viability is necessary for the characterization of cell responses to cytotoxic drugs and environmental stress. A RealTime-Glo MT Cell Viability Assay to monitor cell viability in real time of continues cell culture during 40 hours of compound treatment was used to screen Tox21 10K library compounds in Hek293 cells. The RealTime-Glo MT Cell Viability Assay is a nonlytic, homogeneous, bioluminescent method to measure cell viability in real time using a simple, plate-based method. The assay involves adding NanoLuc luciferase and a cell-permeant prosubstrate to cells in culture. Viable cells reduce the proprietary prosubstrate to generate a substrate for NanoLuc luciferase. This substrate diffuses from cells into the surrounding culture medium, where it is rapidly used by the NanoLuc Enzyme to produce a luminescent signal. The signal correlates with the number of viable cells, making the assay well suited for cytotoxicity studies.
Tox21 Assay Protocol Summary: The mixture of Hek293 cell suspension and reagents were dispensed at 600cells/6 ul/well in 1536-well tissue culture treated black solid bottom plates using a Multidrop dispenser. After the assay plates were incubated at a 37 C/5% CO2 incubator for 5 hours, 23 nL of compounds dissolved in DMSO, positive and negative controls was transferred to the assay plate by a pintool work station. The plates were incubated at 37 C for 40 hours. The luminescence intensity were measured at 0h, 8h, 16h, 24h, 32h and 40h time points using ViewLux plate reader during compound treatment.

Compound	outcome
CC(C)NC(=O)N1CC(=O)N(c2cc(Cl)cc(Cl)c2)C1=O	inactive
O=c1[nH]c(=O)[nH]c(=O)[nH]1	inactive
CCC(C)(CC)c1cc(NC(=O)c2c(OC)cccc2OC)on1	inactive
CC(Oc1ccc(Cl)cc1Cl)C(=O)O (stereo not given)	inactive
OCCN(CCO)CCO	inactive
CCc1cccc(C)c1N(C(=O)CCl)C(C)COC (stereo not given)	inactive
O=[N+]([O-])c1ccc([As](=O)(O)O)cc1	inactive
[O-][Cl+2]([O-])O	inactive
Nc1ccc(Oc2ccc(N)cc2)cc1	inactive
C=CC(N)=O	inactive
O=[N+]([O-])c1ccccc1	inactive
O=[N+]([O-])c1ccc(Oc2ccc(Cl)cc2Cl)cc1	inactive
CNC(=O)Oc1ccccc1OC(C)C	inactive
CC(=O)C=C(C)C	inactive
CC(C)(C)C(O)(CCc1ccc(Cl)cc1)Cn1cncn1 (stereo not given)	inactive
CCNc1nc(NC(C)C)nc(SC)n1	inactive
Nc1c(Cl)c(Cl)nc(C(=O)O)c1Cl	inactive
C#CC(C)(C)NC(=O)c1cc(Cl)cc(Cl)c1	inactive
COc1ccc2c3c1O[C@H]1[C@@H](O)C=C[C@H]4[C@@H](C2)N(C)CC[C@@]341	inactive
O=S(=O)(c1ccc(Cl)cc1)c1cc(Cl)c(Cl)cc1Cl	inactive

Compound	outcome
CN(C)N=O	inactive
CC(C)OC(=O)Nc1cccc(Cl)c1	inactive
c1ccc(OP(Oc2ccccc2)Oc2ccccc2)cc1	inactive
CC(C)C#N	inactive
OC(O)C(Cl)(Cl)Cl	inactive
CN(C)[C@@H]1C(=O)C(C(N)=O)=C(O)[C@@]2(O)C(=O)C3=C(O)c4c(O)cccc4[C@@](C)(O)[C@H]3C[C@@H]12	inactive
CCN(CC)CCO	inactive
O=NN1CCCCCCC1	inactive
O=NN1CCCC1	inactive
COC(=O)c1ccccc1C(=O)OC	inactive
CC(C)(C)OOC(C)(C)C	inactive
ClCCBr	inactive
CCCCCOC(=O)c1ccccc1C(=O)OCCCCC	inactive
Cn1cc(-c2ccccc2)c(=O)c(-c2cccc(C(F)(F)F)c2)c1	inactive
CCCCN(CC)C(=O)SCCC	inactive
O=c1[nH]c2ccccc2c(=O)o1	inactive
CCCC1COC(Cn2cncn2)(c2ccc(Cl)cc2Cl)O1 (stereo not given)	inactive
Oc1ccccc1Cl	inactive
CC1OC(C)OC(C)O1 (stereo not given)	inactive
CN(N=O)c1ccccc1	inactive
